Experimental data taken from ChEMBL document CHEMBL5308504, “Tm Shift (DSF) assay results for EUbOPEN Chemogenomics Library” (2023).
Several values for one entry are separate records, joined by “and”; a condition that tells them apart may be missing. Equal entries are not always repeated.

Experiments:
[1] = biological target: Bromodomain-containing protein 4 (Homo sapiens) (UniProt O60885); conditions: Compound concentration 20.0 uM, Protein concentration 2.0 uM, Result type QC Liability
[2] = biological target: T1, Transcription intermediary factor 1-alpha (Homo sapiens) (UniProt O15164); conditions: Compound concentration 20.0 uM, Protein concentration 2.0 uM, Result type QC Liability
T1 sequence (whole entry): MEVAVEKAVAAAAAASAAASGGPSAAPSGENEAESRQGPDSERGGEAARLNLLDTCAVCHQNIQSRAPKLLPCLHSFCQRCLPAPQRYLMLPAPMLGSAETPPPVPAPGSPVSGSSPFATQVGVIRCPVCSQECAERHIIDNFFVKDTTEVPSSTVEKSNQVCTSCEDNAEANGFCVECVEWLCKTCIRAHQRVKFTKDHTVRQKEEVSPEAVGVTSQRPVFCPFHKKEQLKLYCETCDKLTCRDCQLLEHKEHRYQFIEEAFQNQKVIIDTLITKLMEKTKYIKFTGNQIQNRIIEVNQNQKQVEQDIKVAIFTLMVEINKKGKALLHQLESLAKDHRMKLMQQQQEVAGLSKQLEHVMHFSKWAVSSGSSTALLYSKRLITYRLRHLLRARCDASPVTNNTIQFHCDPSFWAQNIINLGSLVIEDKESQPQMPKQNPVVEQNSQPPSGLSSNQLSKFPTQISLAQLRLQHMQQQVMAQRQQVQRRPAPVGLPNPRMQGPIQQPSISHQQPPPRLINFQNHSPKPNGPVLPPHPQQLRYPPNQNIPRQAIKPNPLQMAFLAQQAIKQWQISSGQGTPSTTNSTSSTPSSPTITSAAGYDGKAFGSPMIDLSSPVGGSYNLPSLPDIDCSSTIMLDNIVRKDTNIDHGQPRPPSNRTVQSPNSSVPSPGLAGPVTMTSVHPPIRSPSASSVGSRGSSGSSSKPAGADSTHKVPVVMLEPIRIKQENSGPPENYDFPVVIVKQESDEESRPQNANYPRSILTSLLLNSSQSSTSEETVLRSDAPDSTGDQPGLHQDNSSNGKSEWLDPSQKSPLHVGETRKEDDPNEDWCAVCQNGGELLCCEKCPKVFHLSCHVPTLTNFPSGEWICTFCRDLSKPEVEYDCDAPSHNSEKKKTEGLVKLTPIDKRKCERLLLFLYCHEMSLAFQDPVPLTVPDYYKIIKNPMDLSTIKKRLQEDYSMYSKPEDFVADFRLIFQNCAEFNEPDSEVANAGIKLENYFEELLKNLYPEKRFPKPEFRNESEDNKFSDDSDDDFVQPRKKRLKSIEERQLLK

Row | SMILES | ΔTm [1] | ΔTm [2]
1 | Cc1cn([C@@H](C)CC#N)c(=O)c2cc(Cn3nc(C(F)F)cc3Cl)nn12 | -0.88 °C | -2.22 °C
2 | N=C(N)NCCC[C@H](NC(=O)C(c1ccccc1)c1ccccc1)C(=O)NCc1ccc(CNC(N)=O)cc1 | 0.06 °C | 0.24 °C
3 | COc1ccc(CSc2nnc(-c3ccc4ncsc4c3)o2)cc1C(F)(F)F | -5.83 °C | -2.33 °C
4 | Nc1nc(-c2nn(Cc3ccccc3F)c3ncccc23)ncc1C1CC1 | 1.11 °C | 0.4 °C
5 | NC(=O)c1ccc(-c2nc(-c3ccc4c(c3)OCCO4)c(-c3ccccn3)[nH]2)cc1 | -0.56 °C | -0.21 °C
6 | CCc1ccccc1C(=O)Nc1n[nH]c2c(C)c(F)c(C3C(C#N)=C(C)N(C)C(C)=C3C#N)cc12 | -3.05 °C | -0.71 °C
7 | CNc1ncc2cc(-c3ccc(-c4ncccc4F)cc3Cl)c(=O)n(C[C@H]3OC[C@H](N)CO3)c2n1 | -2.59 °C | -3.59 °C
8 | COc1ccc(C(F)(F)F)cc1NC(=O)Nc1ccc(Oc2cc(C)nc(N)n2)c2ccccc12 | -0.19 °C | -0.94 °C
9 | Cn1cc(C(=O)O)c2ccc(N3CCC(OCc4c(-c5c(Cl)cccc5Cl)noc4C4CC4)CC3)cc21 | -1.74 °C | -2.91 °C
10 | COc1ccccc1Nc1nc(-c2nn(Cc3c(F)cc(OCCCO)cc3F)c3ccccc23)ncc1OC | -0.6 °C | -1.94 °C
11 | CCN(C)S(=O)(=O)Nc1cccc(-c2ccc3c(NC(=O)C4CC4)n[nH]c3c2)c1 | 0.55 °C | -0.53 °C
12 | CC1CCN(C(=O)[C@@H](CCn2cccc2C#N)NS(=O)(=O)c2cccc3[nH]ccc23)CC1 | -1.03 °C | 0.52 °C
13 | COc1cc(Cl)c(C(=O)N[C@@H](CN[C@H]2CC[C@@H](N)CC2)Cc2ccc(C#N)cc2)cc1-c1ccc(CN[C@H](C)c2ccc(C)cc2)o1 | -1.12 °C | -2.42 °C
14 | CC(C)c1nc2c(c3c1[C@@H](c1ccc(C(F)(F)F)cc1)OC31CCOCC1)[C@@H](O)CC(C)(C)C2 | -1.67 °C | 0.17 °C
15 | COc1cc(OC)cc(-c2cc3cnc(N)nc3nc2NC(=O)NC(C)(C)C)c1 | -2.72 °C and 0.27 °C | -2.2 °C and -1.8 °C
16 | CC(C)(C)c1cnc(CSc2cnc(NC(=O)C3CCN(CC(=O)NCCOCCOCCOCCNc4cccc5c4C(=O)N(C4CCC(=O)NC4=O)C5=O)CC3)s2)o1 (stereo not given) | -1.66 °C | -1.74 °C
17 | CCS(=O)(=O)Nc1cccc(Oc2cncc(Nc3ccc(I)cc3F)c2C(N)=O)c1 | -0.22 °C | 1.47 °C
18 | O=C(O)Cc1ccc(CCNS(=O)(=O)c2ccc(Cl)cc2)cc1 | -1.74 °C | -0.53 °C
19 | CCNC1=N[C@@H]2[C@@H](O)[C@H](O)[C@@H](CO)O[C@@H]2S1 | -1.49 °C | -2.58 °C
20 | CC1(C)Oc2ncnc(N)c2N=C1c1ccc([C@H]2CC[C@H](CC(=O)O)CC2)cc1 | -1.69 °C | -0.57 °C
21 | CN(C)[C@H]1C[C@H](n2cnc(-c3ccc(F)cn3)c2-c2ccnc3[nH]ccc23)C1 | -2.13 °C | -2.35 °C
22 | O=C(CNC(=O)c1ccc(-c2ccccc2)cc1)NC1CCCc2ccccc21 (stereo not given) | -5.93 °C | 2.55 °C
23 | CN(C)CC#Cc1ccc2[nH]c3c(c2c1)-c1nc(N)ncc1CCC3 | -1.33 °C | -0.98 °C
24 | CC(=O)O[C@H]1C(=O)[C@@]2(C)[C@H]([C@H](OC(=O)c3ccccc3)[C@]3(O)C[C@H](OC(=O)[C@H](O)[C@@H](NC(=O)c4ccccc4)c4ccccc4)C(C)=C1C3(C)C)[C@]1(OC(C)=O)CO[C@@H]1C[C@@H]2O | -0.05 °C | -0.24 °C
25 | CCCCCNC(=O)N1CCC(CN(Cc2ccc(Cl)cc2)Cc2ccc([N+](=O)[O-])s2)C1 (stereo not given) | -2.51 °C | -3.43 °C
26 | CN[C@@H](C)C(=O)N[C@H](C(=O)N1CCC[C@H]1C(=O)N[C@H]1c2ccccc2C[C@H]1OCC#CC#CCO[C@@H]1Cc2ccccc2[C@@H]1NC(=O)[C@@H]1CCCN1C(=O)[C@@H](NC(=O)[C@H](C)NC)C1CCCCC1)C1CCCCC1 | -4.51 °C | -2.69 °C
27 | Cn1cnc(Cn2ccc3ccc(CNCc4[nH]c5ccccc5c4[C@H]4NC(=O)c5ccc(O)cc54)cc32)c1 | 0.36 °C | 0.2 °C
28 | CS(C)(=O)=Nc1ccc(-c2ccc(-c3nc4[nH]c(O[C@@H]5CO[C@H]6[C@@H]5OC[C@H]6O)nc4cc3Cl)cc2)cc1 | 1.46 °C | 0.39 °C
29 | CC(=O)Nc1cccc(-n2c(=O)n(C3CC3)c(=O)c3c(Nc4ccc(I)cc4F)n(C)c(=O)c(C)c32)c1 | -2.35 °C | -2.86 °C
30 | Fc1cccc(-n2cnc3c(NCc4nc5c(F)c(F)ccc5[nH]4)nc(N4CCOCC4)nc32)c1 | 0.39 °C | -0.44 °C
